Drawing on PubChem BioAssay (NCI), this text covers growth inhibition for 40 compounds.

Compounds without any hit were thinned out: in the full panel of roughly 79,000, 15% have a hit. Unmarked numbers belong to inactive results. Calls of active or inactive are those of the source. No stated cut-off is given here; in the data, active means growth inhibition above about 70%; inactive means the rest. Where a SMILES comes first, the peptide text is derived from it. The star is where a group is joined. Boc = CC(C)(C)OC(=O)*

One experiment can be described thus: NCI Yeast Anticancer Drug Screen. Data for the rad50 strain (AID 155).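 Further: 0% = growth of vehicle-only cultures of the same strain.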 The settings on record: S. cerevisiae rad50 strain growth inhibition; at 50.0 µM; stronger effect = higher value. Summed up: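 Cells are treated with compound, grown, and their growth is then scored against vehicle-only cultures of the same repair-deficient yeast strain.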
Regarding `C=CCCC1CN2CCc3cc(OC)c(OC)cc3C2CC1=O` (stereo not given), the growth inhibition was 15.3%.
Still for that read-out and setting: then `COC(=O)CCSC(=S)NCc1ccccc1`, with -14.4%.
Same read-out and setting: next, `CN(C)CC1CCC/C(=C\c2ccc(N(C)C)cc2)C1=O` (stereo not given): -18.6%; `O=Cc1ccccc1[N+](=O)[O-]`: 18.9%.
On the same count and under the same terms, then `Cc1cccc(C)c1Nc1cc(=O)[nH]c(=O)[nH]1`, with -2.6%.
In the case of `S=C(Nc1ccc(I)cc1)SCc1ccc2c(c1)OCO2`, the growth inhibition is 32.5%.
Consider `CC(=O)CC(=O)NCCCc1ccccc1`, for which the growth inhibition is -18.8%.
As for `Cc1c2cnccc2c(C)c2c1c1ccccc1n2CCCCCC#N`, the growth inhibition is 98.8% (active).
The same measure, in the same setting: then `c1ccc(N2CCCC2(c2ccccc2)c2ccccc2)cc1`, with 29.1%.
The same measure, in the same setting: next, `COC(=O)CCCCC#CCCCCC(=O)OC`: 3.25%; `CCCc1cc(OC(=O)c2c(O)cc(OC)cc2CCC)cc(O)c1C(=O)O`: 35.1%.
Same read-out and setting: then `Nc1ncnc2nc(-c3ccc(C(=O)c4cccc([N+](=O)[O-])c4)cc3)[nH]c12`, with 1.85%.
Regarding `CN(C)c1ccc(/C=c2\[nH]c(=O)/c(=C\c3ccc(N(C)C)cc3)[nH]c2=O)cc1`, the growth inhibition was 4.3%.
Turning to `O=C(NCCCl)NCc1cccc2c1CCCC2`, the growth inhibition is -12.5%.
Still for that read-out and setting: next, `Nc1ccc2c(c1)Cc1cccc(N)c1-2`: 31.8%; `N#CNC(=NCC1CCCO1)Nc1cccnc1` (stereo not given): 2.9%; `CC(=O)OCC1OC(OC(C)=O)C(NC(=O)CN(Cc2ccccc2)S(C)(=O)=O)C(OC(C)=O)C1OC(C)=O` (stereo not given): -8.6%.
Same read-out and setting: then `O=C1CCCCCCCS(=O)(=O)C1`, with -8.55%.
Same read-out and setting: then `CCc1c(COC(=O)NC)c(COC(=O)NC)cc2c1[nH]c1ccccc12`, with -16.6%; and `O=c1[nH]c2nc[nH]c(=O)c2[nH]1`, with 0.25%; and `CCCCCCCCCCCCCC(=O)OCCN(C)C`, with 4.1%.
With `[N-]=[N+]=Nc1ccccc1C(=O)NCCCNC(=O)c1ccccc1N=[N+]=[N-]`, the growth inhibition is -0.25%.
On the same count and under the same terms, next, `CCCC(=O)c1ccccc1`: 35.5%.
Still for that read-out and setting: next, `CCOc1ccc(C(=O)C=O)cc1`: 11.6%; `CC(C)COS(=O)(=O)O`: 19.2%.
On the same count and under the same terms, then `C=C1CCC2[C@](C)(CCC[C@]2(C)C(=O)O)[C@@H]1CCc1ccoc1` (stereo not given in full), with 70.8% (active); and `Cc1ccc(C)[nH]1`, with -2.85%; and `C=C1C(C(=O)O)C1C(=O)O` (stereo not given), with 4.2%.
Consider `CCOCCOCCOC(=O)c1ccccc1O`, for which the growth inhibition is -6.75%.
The same measure, in the same setting: then `COc1ccccc1NC(=O)CC(=O)n1nc(C)c(N=Nc2ccccc2C(=O)O)c1C`, with -12.6%; and `Cc1ccc(C(=O)N/N=C/c2ccc(N(C)C)cc2Cl)cc1`, with 39.5%; and `CCOC(=O)c1c(NC2=NCCC2)n[nH]c1N`, with 7.05%.
On the same count and under the same terms, then `O=[N+]([O-])c1ccccc1C1N2CCCCC2[C@@H]2c3[nH]c4ccccc4c3CCN12` (stereo not given in full), with 0.2%.
The same measure, in the same setting: then `Cn1cc(/C=C\C(=O)O)c2ccccc21`, with -10.7%; and `CCCCCCCCCCCCCCCCN1c2ccccc2C(C)(C)C12C=Cc1cccc([N+](=O)[O-])c1O2` (stereo not given), with 2.85%; and `CC1(C)CNC[C@@](C)(O)C(=O)NC(C)(C)CNC[C@@](C)(O)C(=O)N1`, with 9.75%.
`Cc1ccc(N2CCN(CCC(=O)O)CC2)cc1`: the growth inhibition is -1.15%.
Same read-out and setting: next, `Nc1cccc2c(O)cc(S(=O)(=O)O)cc12`: -1.35%; `CCOC(=O)C1C(=O)CC(C)(O)C(C(=O)OCC)C1c1ccc(N(C)C)cc1` (stereo not given): -32.7%.
Still for that read-out and setting: then `COC(=O)C(Cc1c[nH]c2ccccc12)NC(=O)C(Cc1c[nH]c2ccccc12)NC(=O)C(Cc1c[nH]c2ccccc12)NC(=O)OC(C)(C)C` (stereo not drawn) (Boc-Trp-Trp-Trp-OMe; configuration not given here), with -22.9%.

A short description of a further experiment: NCI Yeast Anticancer Drug Screen. Data for the mec2-1 strain (AID 157). The settings on record: S. cerevisiae mec2-1 strain, at 50.0 µM, stronger effect = higher value. Summed up: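 Each compound was tested on mec2-1 yeast, a strain altered in DNA damage repair or cell cycle control. Growth inhibition is reported relative to vehicle.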
For `C=CCCC1CN2CCc3cc(OC)c(OC)cc3C2CC1=O` (stereo not given), the growth inhibition was 16.1%.
Consider `COC(=O)CCSC(=S)NCc1ccccc1`, for which the growth inhibition is -30.1%.
Same read-out and setting: next, `CN(C)CC1CCC/C(=C\c2ccc(N(C)C)cc2)C1=O` (stereo not given): -44.9%; `O=Cc1ccccc1[N+](=O)[O-]`: -8.35%; `Cc1cccc(C)c1Nc1cc(=O)[nH]c(=O)[nH]1`: -2.75%.
Regarding `S=C(Nc1ccc(I)cc1)SCc1ccc2c(c1)OCO2`, the growth inhibition is 14.4%.
On the same count and under the same terms, then `CC(=O)CC(=O)NCCCc1ccccc1`, with -33.4%.
The same measure, in the same setting: next, `Cc1c2cnccc2c(C)c2c1c1ccccc1n2CCCCCC#N`: 99.1% (active); `c1ccc(N2CCCC2(c2ccccc2)c2ccccc2)cc1`: 11.3%.
Same read-out and setting: then `COC(=O)CCCCC#CCCCCC(=O)OC`, with 38.6%.
In the case of `CCCc1cc(OC(=O)c2c(O)cc(OC)cc2CCC)cc(O)c1C(=O)O`, the growth inhibition was 44.1%.
As for `Nc1ncnc2nc(-c3ccc(C(=O)c4cccc([N+](=O)[O-])c4)cc3)[nH]c12`, the growth inhibition was 6.35%.
Still for that read-out and setting: next, `CN(C)c1ccc(/C=c2\[nH]c(=O)/c(=C\c3ccc(N(C)C)cc3)[nH]c2=O)cc1`: 4.6%.
Still for that read-out and setting: next, `O=C(NCCCl)NCc1cccc2c1CCCC2`: 9.75%; `Nc1ccc2c(c1)Cc1cccc(N)c1-2`: 11.2%; `N#CNC(=NCC1CCCO1)Nc1cccnc1` (stereo not given): -9.8%.
On the same count and under the same terms, then `CC(=O)OCC1OC(OC(C)=O)C(NC(=O)CN(Cc2ccccc2)S(C)(=O)=O)C(OC(C)=O)C1OC(C)=O` (stereo not given), with 13.9%.
Consider `O=C1CCCCCCCS(=O)(=O)C1`, for which the growth inhibition is -0.05%.
On the same count and under the same terms, then `CCc1c(COC(=O)NC)c(COC(=O)NC)cc2c1[nH]c1ccccc12`, with -1.95%; and `O=c1[nH]c2nc[nH]c(=O)c2[nH]1`, with -7.6%; and `CCCCCCCCCCCCCC(=O)OCCN(C)C`, with -2.6%.
Still for that read-out and setting: then `[N-]=[N+]=Nc1ccccc1C(=O)NCCCNC(=O)c1ccccc1N=[N+]=[N-]`, with -23.1%; and `CCCC(=O)c1ccccc1`, with 3%; and `CCOc1ccc(C(=O)C=O)cc1`, with -5.65%.
Still for that read-out and setting: next, `CC(C)COS(=O)(=O)O`: 6.65%; `C=C1CCC2[C@](C)(CCC[C@]2(C)C(=O)O)[C@@H]1CCc1ccoc1` (stereo not given in full): 59.9%.
Turning to `Cc1ccc(C)[nH]1`, the growth inhibition was 7.35%.
For `C=C1C(C(=O)O)C1C(=O)O` (stereo not given), the growth inhibition was -11.8%.
The same measure, in the same setting: next, `CCOCCOCCOC(=O)c1ccccc1O`: 1.45%.
On the same count and under the same terms, then `COc1ccccc1NC(=O)CC(=O)n1nc(C)c(N=Nc2ccccc2C(=O)O)c1C`, with -25.3%; and `Cc1ccc(C(=O)N/N=C/c2ccc(N(C)C)cc2Cl)cc1`, with 20.2%; and `CCOC(=O)c1c(NC2=NCCC2)n[nH]c1N`, with 14.8%.
The same measure, in the same setting: then `O=[N+]([O-])c1ccccc1C1N2CCCCC2[C@@H]2c3[nH]c4ccccc4c3CCN12` (stereo not given in full), with -11.9%; and `Cn1cc(/C=C\C(=O)O)c2ccccc21`, with -0.6%; and `CCCCCCCCCCCCCCCCN1c2ccccc2C(C)(C)C12C=Cc1cccc([N+](=O)[O-])c1O2` (stereo not given), with -0.6%.
`CC1(C)CNC[C@@](C)(O)C(=O)NC(C)(C)CNC[C@@](C)(O)C(=O)N1`: the growth inhibition was 5.75%.
On the same count and under the same terms, then `Cc1ccc(N2CCN(CCC(=O)O)CC2)cc1`, with 8.8%.
Same read-out and setting: next, `Nc1cccc2c(O)cc(S(=O)(=O)O)cc12`: -19.2%.
In the case of `CCOC(=O)C1C(=O)CC(C)(O)C(C(=O)OCC)C1c1ccc(N(C)C)cc1` (stereo not given), the growth inhibition is -15.7%.
Same read-out and setting: next, `COC(=O)C(Cc1c[nH]c2ccccc12)NC(=O)C(Cc1c[nH]c2ccccc12)NC(=O)C(Cc1c[nH]c2ccccc12)NC(=O)OC(C)(C)C` (stereo not drawn) (Boc-Trp-Trp-Trp-OMe; configuration not given here): -16.6%.
